This note sets out measurements from PubChem BioAssay (NCATS).

Results filed as inconclusive are left out. Entries that show only a call come without a potency. Values without a mark were called inactive. Active and inactive are the calls of the source. Calls come from the whole dose curve.

One test can be described thus: Primary qHTS for Vero E6 cytotoxicity: counterscreen for inhibitors of SARS-S pseudo-typed particle cell entry (AID 1479150). The settings on record: cell viability; series mostly up to 57.1 µM; activity change, negative = cytotoxicity: at the top concentration.
With `CCC1(c2ccccc2)C(=O)NCNC1=O`, the outcome was inactive.
Still for that read-out and setting: with `O=C(O)CCNC(=O)c1ccc(N=Nc2ccc(O)c(C(=O)O)c2)cc1` the entry was “inactive”.
On to `NC(=O)OCC(COC(N)=O)c1ccccc1`, for which the “activity change, negative = cytotoxicity” value was -9.94%.
On to `NS(=O)(=O)c1cc2c(cc1C(F)(F)F)NCNS2(=O)=O`, for which the molecule was called inactive.
As to `Cc1ccccc1N1C(=O)c2cc(S(N)(=O)=O)c(Cl)cc2NC1C` (stereo not drawn), the molecule was classed as inactive.
The same measure, in the same setting: with `O=C(C1CCCCC1)N1CC(=O)N2CCc3ccccc3C2C1` (stereo not drawn) the entry was “inactive”.
The same measure, in the same setting: in the case of `O=C(O)c1cn(C2CC2)c2cc(N3CCNCC3)c(F)cc2c1=O` it was “inactive”.
Still for that read-out and setting: in the case of `C[C@](N)(Cc1ccc(O)c(O)c1)C(=O)O` it was “inactive”; in that of `CC[C@@]1(c2ccccc2)NC(=O)N(C)C1=O`, “inactive”.
As for `CS(=O)(=O)OCCCCOS(C)(=O)=O`, the result was inactive.
For the molecule `Cc1ccc(C)c(OCCCC(C)(C)C(=O)O)c1`, the “activity change, negative = cytotoxicity” value is -6.22%.
On to `CCCc1nc2c(C)cc(-c3nc4ccccc4n3C)cc2n1Cc1ccc(-c2ccccc2C(=O)O)cc1`, for which the molecule was called inactive.
As for `O=C(NCCN1CCOCC1)c1ccc(Cl)cc1`, the “activity change, negative = cytotoxicity” value is -5.58%.
As for `Cc1cc(C)cc(OCC2CNC(=O)O2)c1` (stereo not drawn), the “activity change, negative = cytotoxicity” value was -2.59%.
Regarding `CCCCN1C[C@H](O)[C@@H](O)[C@H](O)[C@H]1CO`, the molecule was called inactive.
`CC(C(=O)O)c1cccc(C(=O)c2ccccc2)c1` (stereo not drawn): the “activity change, negative = cytotoxicity” value is -0.836%.
On the same count and under the same terms, with `Oc1ccc(C2CNCCc3c2cc(O)c(O)c3Cl)cc1` (stereo not drawn) the figure was -5.13%; with `CC(C)(C)NC(=O)[C@H]1CC[C@H]2[C@@H]3CC[C@H]4NC(=O)C=C[C@]4(C)[C@H]3CC[C@]12C`, 6.18%.
As for `CC1Cc2ccccc2N1NC(=O)c1ccc(Cl)c(S(N)(=O)=O)c1` (stereo not drawn), the molecule was classed as inactive.
With `Cc1cnc(C(=O)NCCc2ccc(S(=O)(=O)NC(=O)NC3CCCCC3)cc2)cn1`, the “activity change, negative = cytotoxicity” value was 3.68%.
Still for that read-out and setting: with `NC(=O)NO` the figure was -0.869%.

A short description of a further test: Cytotoxicity counterscreen for inhibitors of SARS-CoV-2 cell entry (AID 1645845). Note: nearly all actives have a fitted effect of over 50% in size. The settings on record: cell viability (SARS-CoV-2 entry assay cells); series mostly up to 57.1 µM; activity change, negative = cytotoxicity: at the top concentration. The procedure, abridged:
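ATP-content luminescence (ATPLite 1step, 15 min RT) read after 48 h compound exposure of Expi293F cells stably expressing human ACE2; normalized to cells-only wells and media-only wells.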
In general terms: The purpose of a counterscreen is to sort out artefacts and off-target activity.
Consider `CCCN(CCC)S(=O)(=O)c1ccc(C(=O)O)cc1`, for which the result was inactive.
As to `C[C@@H](O)[C@H]1C(=O)N2C(C(=O)O)=C(S[C@@H]3CN[C@H](C(=O)N(C)C)C3)[C@H](C)[C@H]12`, the Potency result was “inactive”.
Still for that read-out and setting: in the case of `O=P(O)(O)C(O)(Cc1cccnc1)P(=O)(O)O` it was “inactive”.
`CC(C)NC[C@@H](O)COc1ccc(CC(N)=O)cc1`: the call was inactive.
Turning to `O=C1NC(=O)C(c2ccccc2)(c2ccccc2)N1`, the “activity change, negative = cytotoxicity” value is -8.34%.
For the molecule `c1cnc2cc3c(cc2n1)C1CNCC3C1`, the Potency entry is “inactive”.
`CC1(C)S[C@@H]2[C@H](NC(=O)C(C(=O)O)c3ccccc3)C(=O)N2[C@H]1C(=O)O` (stereo partly drawn): the “activity change, negative = cytotoxicity” value is -1.31%.
Still for that read-out and setting: in the case of `CC(C)(C)NC(=O)[C@@H]1CN(Cc2cccnc2)CCN1C[C@@H](O)C[C@@H](Cc1ccccc1)C(=O)N[C@H]1c2ccccc2C[C@H]1O` it was 2.45%.
Take `CCCN[C@H]1CCc2nc(N)sc2C1`: the Potency entry was “inactive”.
On to `CC(=O)CCCCn1c(=O)c2c(ncn2C)n(C)c1=O`, for which the “activity change, negative = cytotoxicity” value is -0.425%.
Take `CC(C)NCC(O)c1ccc(O)c(O)c1` (stereo not drawn): the Potency entry is “inactive”.
On the same count and under the same terms, with `COC(=O)[C@@H]1CC2=CC(=O)CC[C@]2(C)[C@@]23O[C@@H]2C[C@@]2(C)[C@@H](CC[C@@]24CCC(=O)O4)[C@H]13` the entry was “inactive”.
Still for that read-out and setting: in the case of `CC(S)C(=O)NCC(=O)O` (stereo not drawn) it was “inactive”; in that of `CCCCCOC(=O)Nc1nc(=O)n([C@@H]2O[C@H](C)[C@@H](O)[C@H]2O)cc1F`, “inactive”.
In the case of `CCn1cc(C(=O)O)c(=O)c2cc(F)c(N3CCNCC3)cc21`, the Potency result is “inactive”.
The same measure, in the same setting: with `C=C(c1ccc(C(=O)O)cc1)c1cc2c(cc1C)C(C)(C)CCC2(C)C` the entry was “inactive”.
Same read-out and setting: in the case of `CCOC(=O)c1ncn2c1CN(C)C(=O)c1cc(F)ccc1-2` it was “inactive”; in that of `CCC1(c2ccccc2)C(=O)NCNC1=O`, “inactive”; in that of `O=C(O)CCNC(=O)c1ccc(N=Nc2ccc(O)c(C(=O)O)c2)cc1`, “inactive”.
The same measure, in the same setting: in the case of `NC(=O)OCC(COC(N)=O)c1ccccc1` it was “inactive”.
Turning to `NS(=O)(=O)c1cc2c(cc1C(F)(F)F)NCNS2(=O)=O`, the call was inactive.
Still for that read-out and setting: with `Cc1ccccc1N1C(=O)c2cc(S(N)(=O)=O)c(Cl)cc2NC1C` (stereo not drawn) the entry was “inactive”.
For `O=C(C1CCCCC1)N1CC(=O)N2CCc3ccccc3C2C1` (stereo not drawn), the Potency result is “inactive”.
As to `O=C(O)c1cn(C2CC2)c2cc(N3CCNCC3)c(F)cc2c1=O`, the Potency result is “inactive”.
Same read-out and setting: with `C[C@](N)(Cc1ccc(O)c(O)c1)C(=O)O` the entry was “inactive”.
For `CC[C@@]1(c2ccccc2)NC(=O)N(C)C1=O`, the “activity change, negative = cytotoxicity” value is -13.2%.
Turning to `CS(=O)(=O)OCCCCOS(C)(=O)=O`, the Potency result is “inactive”.
Still for that read-out and setting: with `Cc1ccc(C)c(OCCCC(C)(C)C(=O)O)c1` the entry was “inactive”.
On to `CCCc1nc2c(C)cc(-c3nc4ccccc4n3C)cc2n1Cc1ccc(-c2ccccc2C(=O)O)cc1`, for which the Potency result is “inactive”.
In the case of `O=C(NCCN1CCOCC1)c1ccc(Cl)cc1`, the “activity change, negative = cytotoxicity” value is 3.88%.
For the molecule `Cc1cc(C)cc(OCC2CNC(=O)O2)c1` (stereo not drawn), the call was inactive.
As for `CCCCN1C[C@H](O)[C@@H](O)[C@H](O)[C@H]1CO`, the “activity change, negative = cytotoxicity” value is -3.25%.
